From PubChem BioAssay
Rows were chosen to be rich in hits. Some 10% of all compounds tested hit in one or more screens of this group.
NIH3T3 tox: Cytotoxic Profiling in NIH 3T3 Cell Line of Diverse Libraries Using Quantitative High-Throughput Screening; NIH 3T3 viability, CellTiter-Glo ATP luminescence, 48-72 h; Potency, µM (highest dose often 96.7 µM), for inactives: at the highest dose activity change, negative = cytotoxicity, most hits filed as inhibitors; 94,000 tested, 4.3% active; AID 1345082, 2018; also: % is scaled to controls: 0 for no effect and ±100 for the full control effect; nearly all actives have a fitted effect of over 55% in size
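Viability of NIH 3T3 cells after 48 or 72 hr compound treatment at 37 °C was assessed by CellTiter-Glo, with luminescence imaged following a 10 min room-temperature step.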
hNpr1 antagonist: Natriuretic polypeptide receptor (hNpr1) antagonism - Primary qHTS; Atrial natriuretic peptide receptor 1 (Homo sapiens), P16066; HEK293 hNpr1 GloSensor cGMP, ANP-stimulated luminescence; Potency, µM (highest dose often 46.3 µM), inactives show top-dose activity change, negative = inhibition, actives largely listed as inhibitors; 76,000 tested, 1.6% active; calls by dose curve; also: % is scaled to controls: 0 for no effect and ±100 for the full control effect; nearly all actives have a fitted effect of over 60% in size
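Compound pre-incubated 30 min at room temperature on GloSensor-loaded HEK293 cells stably carrying hNpr1 and the pGS-40F cGMP biosensor. Stimulation uses hNppA at 0.1 nM final; luminescence is taken at baseline and 20 min post-agonist.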
GPT2 inh: Primary qHTS assay for inhibitors of Glutamate pyruvate transaminase 2 (GPT2); Recombinant GPT2, coupled pyruvate oxidase/HRP Amplex Red fluorescence; 100,000 tested, 0.25% active; Alanine aminotransferase 2 (Homo sapiens), Q8TD30; Potency, µM (top dose mostly 57.7 µM), for the others: top-dose activity change, negative = inhibition, most hits filed as inhibitors; also: % is scaled to controls: 0 for no effect and ±100 for the full control effect; nearly all actives have a fitted effect of over 60% in size
Target sequence (Q8TD30 whole entry, looked up): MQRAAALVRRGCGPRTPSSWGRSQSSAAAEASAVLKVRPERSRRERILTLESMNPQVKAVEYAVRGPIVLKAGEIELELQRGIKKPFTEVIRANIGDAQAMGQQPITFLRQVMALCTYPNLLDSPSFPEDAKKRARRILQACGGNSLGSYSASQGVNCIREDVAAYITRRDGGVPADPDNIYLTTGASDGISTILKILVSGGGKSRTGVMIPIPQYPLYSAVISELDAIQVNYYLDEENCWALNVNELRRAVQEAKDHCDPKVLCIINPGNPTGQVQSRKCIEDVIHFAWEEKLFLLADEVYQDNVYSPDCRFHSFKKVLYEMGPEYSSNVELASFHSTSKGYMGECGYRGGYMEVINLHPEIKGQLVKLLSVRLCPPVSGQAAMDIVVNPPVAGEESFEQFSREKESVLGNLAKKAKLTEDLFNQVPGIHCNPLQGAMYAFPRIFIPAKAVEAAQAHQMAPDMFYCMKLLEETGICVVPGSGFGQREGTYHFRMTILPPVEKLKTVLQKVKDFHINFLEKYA
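Inhibition is scored from Amplex Red fluorescence generated when pyruvate oxidase and HRP act on pyruvate released by GPT2. Reactions contain 10ng/uL enzyme, 250uM a-KG and 2mM L-alanine and run 30 min at room temperature.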
Luciferase inh: Firefly luciferase inhibition profiling of diverse chemical library using quantitative high-throughput screening; Luciferin 4-monooxygenase (Photinus pyralis), P08659; purified P. pyralis luciferase, luminescence, biochemical; Potency, µM (doses to about 115 µM), most hits filed as inhibitors; 76,000 tested, 2.5% active; also: % is scaled to controls: 0 for no effect and ±100 for the full control effect; nearly all actives have a fitted effect of over 65% in size
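Purified P. pyralis luciferase (10nM final) in 50mM Tris acetate pH 7.5, 10mM Mg acetate, 0.01% Tween-20, 0.05% BSA with 10uM D-luciferin and 10uM ATP. Compounds titrated qHTS. Luminescence imaged on CCD.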
HEK293 tox: Cytotoxic Profiling in HEK 293 Cell Line of Diverse Libraries Using Quantitative High-Throughput Screening. 94,000 tested, 6.6% active. HEK 293 viability, ATP luminescence (CellTiter-Glo), 48-72 h. AID 1345083, 2018. Potency, µM (titrated, usually from 115 µM), inactives show at the top dose activity change, negative = cytotoxicity, actives largely listed as inhibitors; also: % is scaled to controls: 0 for no effect and ±100 for the full control effect; nearly all actives have a fitted effect of over 60% in size
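Cytotoxicity was scored by loss of ATP-coupled luminescence (CellTiter-Glo) in HEK 293 cells. Compound treatment ran 48 or 72 hr at 37 degree Celsius, 5% CO2, 95% humidity.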
Npr1 antag conf: Natriuretic polypeptide receptor (hNpr1) antagonism - Confirmation | 1,400 tested, 76% active | HEK293 hNpr1 cGMP GloSensor luminescence, ANP-stimulated | shares compounds with hNpr1 antagonist | Potency, µM (highest dose often 57.6 µM), inactives show at the highest dose activity change, negative = inhibition, hits mostly inhibitors; calls by dose curve; also: nearly all actives have a fitted effect of over 70% in size
NPR2 antag: Natriuretic polypeptide receptor (hNpr2) antagonism - Subtype selectivity assay. shares compounds with hNpr1 antagonist. HEK293 hNpr2 GloSensor cGMP luminescence, CNP-stimulated. Potency, µM (series often up to 57.6 µM), for inactives: at the top dose activity change, negative = inhibition, usual class: inhibitors. 1,400 tested, 67% active. AID 1347046, 2019; calls by dose curve; also: nearly all actives have a fitted effect of over 70% in size
FLuc inh counter: Natriuretic polypeptide receptor (hNpr1) antagonism - Confirmation firefly luciferase (FLuc) inhibition counterscreen. shares compounds with hNpr1 antagonist. purified FLuc enzyme, luminescence, Km substrate. Potency, µM (highest dose often 57.6 µM), for inactives: at the top dose activity change, negative = inhibition, usual class: inhibitors. 1,400 tested, 0.7% active. AID 1347047, 2019; also: 0% is about no effect
GloSensor cGMP: Natriuretic polypeptide receptor (hNpr1) antagonism - Counterscreen GloSensor control cell line. shares compounds with hNpr1 antagonist. 1,400 tested, 69% active. AID 1347051, 2019. Potency, µM (titrated, usually from 57.6 µM), for the others: at the highest dose activity change, negative = inhibition, most hits filed as inhibitors. HEK293 GloSensor cGMP, SNP-stimulated, luminescence; calls by dose curve; also: % is scaled to controls: 0 for no effect and ±100 for the full control effect; nearly all actives have a fitted effect of over 70% in size
The depositor's hits bear a star; [ ] = another dose, or the depositor's remark. Unless noted, calls follow the shape of the dose curve; as a rule, active = well fitted curve in the direction sought with a large enough effect; inconclusive = small, poorly fitted or top-dose-only effect, or another doubt; inactive = no such curve, though single readings can be large; an effect the other way counts as inactive or inconclusive. Potency is read from the fitted curve at half-maximal effect.

For COc1cccc(CC(=O)N2CCN(C(=O)c3nnn4c3COC(c3ccc(Cl)cc3)C4)CC2)c1 (stereo unspecified) the results were NIH3T3 tox -41%, hNpr1 antagonist 11µM*, GPT2 inh inactive, Luciferase inh inactive, HEK293 tox -33%, Npr1 antag conf 24µM*, NPR2 antag 24µM*, FLuc inh counter 3% and GloSensor cGMP 22µM*.
`Cc1ccccc1C(=O)N1CCN(c2cc(-c3ccc(Cl)cc3)[nH]n2)CC1` gave NIH3T3 tox inconclusive, hNpr1 antagonist 11µM*, GPT2 inh 0%, Luciferase inh inactive, HEK293 tox inconclusive, Npr1 antag conf 19µM*, NPR2 antag 24µM*, FLuc inh counter -6% and GloSensor cGMP 17µM*.
COc1ccc(-c2noc(CC3CCN(C(=O)CCc4ccccc4)CC3)n2)cc1 was read as NIH3T3 tox inconclusive, hNpr1 antagonist 13µM*, GPT2 inh inactive, Luciferase inh inactive, HEK293 tox 35µM*, Npr1 antag conf 19µM*, NPR2 antag 22µM*, FLuc inh counter 0% and GloSensor cGMP 17µM*.
`O=C(Nc1cccc2ccccc12)O[C@@H]1CO[C@H]2[C@@H]1OC[C@@H]2NC(=O)c1cccs1` gave NIH3T3 tox -40%[174 µM], hNpr1 antagonist 22µM*, GPT2 inh inconclusive, Luciferase inh inactive, HEK293 tox inconclusive, Npr1 antag conf 35µM*, NPR2 antag inconclusive, FLuc inh counter -2%[86.2 µM] and GloSensor cGMP 31µM*.
Screening O=C(c1cccs1)N1CCC2(CC1)CC(Cc1ccc(F)cc1)CCO2 (stereo unspecified) returned NIH3T3 tox inconclusive, hNpr1 antagonist 11µM*, GPT2 inh -16%, Luciferase inh inactive, HEK293 tox inconclusive, Npr1 antag conf 27µM*, NPR2 antag 27µM*, FLuc inh counter -2% and GloSensor cGMP 27µM*.
CCOc1ccc(C(=O)N2CCC(Cc3nc(-c4cccc(OC)c4)no3)CC2)cc1 was read as NIH3T3 tox inconclusive, hNpr1 antagonist 7.1µM*, GPT2 inh -8%, Luciferase inh inactive, HEK293 tox inconclusive, Npr1 antag conf 9.7µM*, NPR2 antag 12µM*, FLuc inh counter -1% and GloSensor cGMP 9.7µM*.
For COc1ccc(NC(=O)c2cc3n(n2)CC(c2ccc4c(c2)OCO4)OC3)cc1Cl (stereo unspecified) the results were NIH3T3 tox -4%, hNpr1 antagonist inconclusive, GPT2 inh inactive, Luciferase inh inactive, HEK293 tox inconclusive, Npr1 antag conf inconclusive, NPR2 antag -26%, FLuc inh counter -4% and GloSensor cGMP inconclusive.
`COc1cc(C)c2c(c1C)C[C@H](C(C)C(=O)NCc1ccco1)CC2` (stereo partly specified) gave NIH3T3 tox inconclusive, hNpr1 antagonist -3%[70.6 µM], GPT2 inh inactive, Luciferase inh inactive and HEK293 tox inconclusive.
`COc1ccc(CC(=O)NC2CCN(c3ccc4nnc(C)n4n3)C2)cc1` (stereo unspecified) gave NIH3T3 tox -20% and HEK293 tox -15%.
O=C(Nc1cccnc1)c1cc(-c2ccccc2F)cc2c1OCCN2Cc1cccnc1 was read as NIH3T3 tox 40µM*, hNpr1 antagonist inconclusive, GPT2 inh -7%[88.5 µM], Luciferase inh inactive, HEK293 tox inconclusive, Npr1 antag conf inconclusive, NPR2 antag 31µM*, FLuc inh counter -16%[86.2 µM] and GloSensor cGMP -5%[86.2 µM].
Screening COCCN1CCOc2nc(-c3cc(F)ccc3OC)ncc2C1=O returned NIH3T3 tox inconclusive, hNpr1 antagonist 3%[70.6 µM], GPT2 inh -5%[88.5 µM], Luciferase inh inactive and HEK293 tox inconclusive.
For COc1ccccc1C(=O)N1CCCC(C(=O)N2CCCC(c3nc4ncccc4[nH]3)C2)C1 (stereo unspecified) the results were NIH3T3 tox -12%, GPT2 inh -26% and HEK293 tox 0%.
For Cc1ccc(OCCC2CCN(C(=O)Cc3cccnc3)C2)cc1 (stereo unspecified) the results were NIH3T3 tox -29%, hNpr1 antagonist inconclusive, GPT2 inh inactive, Luciferase inh inactive, HEK293 tox inconclusive, Npr1 antag conf inconclusive, NPR2 antag inconclusive, FLuc inh counter -5% and GloSensor cGMP inconclusive.
For CC12CCC(=O)C=C1CCN(c1ccccc1)C2 (stereo unspecified) the results were NIH3T3 tox inconclusive and HEK293 tox -22%.
COc1c(C)cccc1C(=O)N1CCOC(c2ccc(Cl)c(Cl)c2)C1 (stereo unspecified) was read as NIH3T3 tox inconclusive, hNpr1 antagonist 10µM*, GPT2 inh 3%, Luciferase inh inactive, HEK293 tox inconclusive, Npr1 antag conf 17µM*, NPR2 antag 19µM*, FLuc inh counter -2% and GloSensor cGMP 15µM*.
For COc1cccc(C(=O)N2CCC3(C2)NC(=O)N(Cc2ccc(Cl)cc2)C3=O)c1 (stereo unspecified) the results were NIH3T3 tox inconclusive, hNpr1 antagonist inconclusive, GPT2 inh inactive, Luciferase inh inactive, HEK293 tox inconclusive, Npr1 antag conf inconclusive, NPR2 antag inconclusive, FLuc inh counter 1% and GloSensor cGMP -29%.
